Test results from PubChem BioAssay (NCATS).
Results filed as inconclusive are left out. Calls of active or inactive are those of the source. The call rests on the fitted dose curve; in most records, active means well fitted curve in the direction sought with a large enough effect; inconclusive means small, poorly fitted or top-dose-only effect, or another doubt; inactive means no such curve, though single readings can be large; an effect the other way counts as inactive or inconclusive.

Legend:
[1] = test system: HEK293T; assay: qHTS assay to identify novel small-molecules to repurpose for Merkel cell carcinoma treatment (AID 1296009); conditions: MCC and control cell lines, CellTiter-Glo viability, 72 h; at 44.8 µM (top of the series) unless noted; further: nearly all actives have a fitted effect of over 60% in size
In short: (§1)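 Cells were treated for 72 hr at 37 degree celsius with compounds in 8- or 11-point dose response. Viability was read by CellTiter-Glo luminescence, normalized to no-cell (cytotoxicity) and DMSO controls.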

[2] = test system: MCC-13; assay: as above; conditions: MCC and control cell lines, CellTiter-Glo viability, 72 h; series mostly up to 46 µM
In short: as §1

[3] = test system: MKL-1; assay: as above; conditions: MCC and control cell lines, CellTiter-Glo viability, 72 h; series mostly up to 46 µM
In short: as §1

[4] = test system: MKL-2; assay: as above; conditions: MCC and control cell lines, CellTiter-Glo viability, 72 h; series mostly up to 46 µM
In short: as §1

[5] = test system: UISO; assay: as above; conditions: MCC and control cell lines, CellTiter-Glo viability, 72 h; series mostly up to 46 µM
In short: as §1

[6] = test system: WaGa; assay: as above; conditions: MCC and control cell lines, CellTiter-Glo viability, 72 h; series mostly up to 46 µM
In short: as §1

[7] = test system: C33A; assay: Primary qHTS to identify gynecologic anti-cancer compounds using libraries of approved drugs and bioactive compounds (AID 1345084); conditions: Gynecologic cancer cell panel viability, ATPlite luminescence, 48 h; series mostly up to 57.5 µM; further: nearly all actives have a fitted effect of over 55% in size
In short: (§2)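 Five-concentration response, 48 h; readout is ATP-driven luciferase luminescence.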

[8] = test system: CAOV3; assay: as above; conditions: Gynecologic cancer cell panel viability, ATPlite luminescence, 48 h; series mostly up to 57.5 µM
In short: as §2

[9] = test system: CASKI; assay: as above; conditions: Gynecologic cancer cell panel viability, ATPlite luminescence, 48 h; series mostly up to 57.5 µM
In short: as §2

[10] = test system: Es-2; assay: as above; conditions: Gynecologic cancer cell panel viability, ATPlite luminescence, 48 h; series mostly up to 57.5 µM
In short: as §2

[11] = test system: HeLa; assay: as above; conditions: Gynecologic cancer cell panel viability, ATPlite luminescence, 48 h; series mostly up to 57.5 µM
In short: as §2

[12] = test system: Hek293T; assay: as above; conditions: Gynecologic cancer cell panel viability, ATPlite luminescence, 48 h, control line for the selectivity index; series mostly up to 57.5 µM
In short: as §2

[13] = test system: JEG-3; assay: as above; conditions: Gynecologic cancer cell panel viability, ATPlite luminescence, 48 h; series mostly up to 57.5 µM
In short: as §2

[14] = test system: OV90; assay: as above; conditions: Gynecologic cancer cell panel viability, ATPlite luminescence, 48 h; series mostly up to 57.5 µM
In short: as §2

[15] = test system: PA-1; assay: as above; conditions: Gynecologic cancer cell panel viability, ATPlite luminescence, 48 h; series mostly up to 57.5 µM
In short: as §2

[16] = test system: SKOV3; assay: as above; conditions: Gynecologic cancer cell panel viability, ATPlite luminescence, 48 h; series mostly up to 57.5 µM
In short: as §2

[17] = test system: Tov-21-G; assay: as above; conditions: Gynecologic cancer cell panel viability, ATPlite luminescence, 48 h; series mostly up to 57.5 µM
In short: as §2

[18] = test system: Tov112D; assay: as above; conditions: Gynecologic cancer cell panel viability, ATPlite luminescence, 48 h; series mostly up to 57.5 µM
In short: as §2

[19] = test system: NIH3T3; assay: qHTS assay to identify novel small-molecules to repurpose for Merkel cell carcinoma treatment (AID 1296009); conditions: MCC and control cell lines, CellTiter-Glo viability, 72 h; at 44.8 µM (top of the series) unless noted; further: nearly all actives have a fitted effect of over 60% in size
In short: as §1

[20] = test system: MCC-26; assay: as above; conditions: MCC and control cell lines, CellTiter-Glo viability, 72 h; series mostly up to 46 µM
In short: as §1

Measured: Potency

Cc1ncc([N+](=O)[O-])n1CC(O)CCl (configuration not stated)
inactive: [1] | [2] | [3] | [4] | [5] | [6] | [7] | [8] | [9] | [10] | [11] | [12] | [13] | [14] | [15] | [16] | [17] | [18]

CCCCC(CC)COC(=O)c1ccccc1O (configuration not stated)
inactive: [1] | [2] | [3] | [4] | [19] | [5] | [6] | [7] | [9] | [10] | [11] | [12] | [13] | [14] | [15] | [16] | [17] | [18]

C[C@@H](O)[C@H](N)C(=O)O
inactive: [1] inactive [at 17.4 µM] | [2] | [20] | [3] | [4] | [5] | [6] | [7] | [9] | [10] | [11] | [12] | [13] | [14] | [15] | [16] | [17] | [18]

Cc1ccc(C(C)C)cc2c(C)ccc1-2
inactive: [1] | [2] | [3] | [4] | [19] | [5] | [6] | [7] | [8] | [9] | [10] | [11] | [12] | [13] | [14] | [15] | [17] | [18]

C[C@H]1O[C@@H](n2cc(F)c(=O)[nH]c2=O)[C@H](O)[C@@H]1O
inactive: [1] | [2] | [3] | [4] | [5] | [6] | [7] | [9] | [10] | [11] | [12] | [13] | [14] | [15] | [16] | [18]

OCC(CO)N[C@H]1C[C@](O)(CO)[C@@H](O)[C@H](O)[C@H]1O
inactive: [1] | [2] | [3] | [4] | [5] | [6] | [7] | [8] | [9] | [10] | [11] | [12] | [13] | [14] | [15] | [16] | [17] | [18]

CC(C)(C)C(=O)NCCCC(=O)O
inactive: [1] | [2] | [3] | [4] | [19] | [5] | [6] | [7] | [8] | [9] | [10] | [11] | [12] | [13] | [14] | [15] | [16] | [17] | [18]

[O-][n+]1cccc(CO)c1
inactive: [1] | [2] | [3] | [4] | [19] | [5] | [6] | [7] | [8] | [9] | [10] | [11] | [12] | [13] | [14] | [15] | [17] | [18]

CN(C)CCN(Cc1ccccc1)c1ccccn1
inactive: [1] | [2] | [20] | [3] | [4] | [5] | [6] | [7] | [9] | [10] | [11] | [13] | [14] | [15] | [16] | [17] | [18]

CCCCOc1cc(C(=O)OCCN(CC)CC)ccc1N
inactive: [2] | [20] | [3] | [4] | [19] | [5] | [6] | [7] | [8] | [9] | [10] | [11] | [12] | [13] | [14] | [15] | [16] | [17] | [18]

Oc1ccc(C(O)CNCCCCCCNCC(O)c2ccc(O)c(O)c2)cc1O (configuration not stated)
inactive: [1] | [2] | [3] | [4] | [5] | [6] | [7] | [8] | [9] | [10] | [11] | [12] | [13] | [14] | [15] | [16] | [17] | [18]

NC(=O)NNc1ccccc1
inactive: [2] | [20] | [3] | [4] | [5] | [6] | [7] | [9] | [10] | [11] | [12] | [13] | [14] | [15] | [16] | [17] | [18]

NC(=O)c1ncn([C@@H]2O[C@H](CO)[C@@H](O)[C@H]2O)c1N
inactive: [2] | [20] | [3] | [4] | [5] | [6] | [7] | [8] | [9] | [10] | [11] | [12] | [13] | [14] | [15] | [16] | [17] | [18]
